Out of some 190,000 compounds screened, about 1,900 (1%) were called active.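 Rule for the calls: active = percentage of spot-positive cells more than 3 SD above its plate mean, without a fluorescence outlier flag or 80% toxicity; inconclusive = no clear call, values can overlap the other calls; inactive = the rest.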 This excerpt belongs to a sample that is enriched for actives.
Assay: GFP-LC3 puncta formation changes – imaging, high-content, MEF GFP-LC3, primary screen (AID 463193);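 for % cells with GFP-LC3 spots: spot-positive cell cutoff set from DMSO-treated cells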;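 for toxicity: cell loss after 18 h compound exposure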
Details: autophagy, at 10 µM; % cells with GFP-LC3 spots: stronger effect = higher value; toxicity: measured here: cell loss, nuclei count

| Compound | % cells with GFP-LC3 spots | toxicity [%] |
| --- | --- | --- |
| COc1ccc(C2CC(c3ccc(Cl)cc3Cl)Nc3nc(N)nn32)cc1OC (stereo unspecified) | 14.3% (active) | 1.79 |
| Fc1cccc2ncnc(OCc3ccccc3)c12 | 3.59% (inactive) | -3.11 |
| CCCOc1ccc(NC(=O)C2OC3OC(C)(C)OC3C3OC(C)(C)OC23)cc1 (stereo unspecified) | 19.1% (active) | -25.3 |
| CC1=CC(=C(C#N)c2nc3ccccc3s2)C=C(C)N1c1ccc(F)cc1F | 27.8% (active) | 15.8 |
| CCOc1ccc(CN2CCN(Cc3ccc(C)o3)CC2CCO)cc1 (stereo unspecified) | 0.14% (inactive) | -9.23 |
| COc1ccc(C(c2nnnn2Cc2cccs2)N2CCN(c3ccccc3)CC2)cc1OC (stereo unspecified) | 10.1% (active) | 46.3 |
| O=C(Cc1cccc2ccccc12)Nc1ccc2oc(-c3ccccc3)nc2c1 | 7.49% (inactive) | 12.1 |
| CCN(CC)CCCNC(=O)c1ccc2c(=O)n(Cc3ccc4c(c3)OCO4)c(=S)[nH]c2c1 | 0.744% (inactive) | 5.92 |
| COc1ccc2cc(-c3[nH]ncc3CNCCn3nc(C)cc3C)ccc2c1 | 16.9% (inactive) | 22 |
| CCN1C(=O)/C(=C\N2CCOCC2)SC1=S | 5.71% (inactive) | -3.29 |
| O=C(CN1C(=O)C2C3CCC(C3)C2C1=O)Oc1ccc2ccccc2c1 (stereo unspecified) | 18.4% (active) | -20.7 |
| COc1ccc(CN2CCCC(C(=O)c3ccc(Cl)cc3)C2)cc1Cn1cncn1 (stereo unspecified) | 0.149% (inactive) | -9.01 |
| O=C(CSc1nnc(-c2ccncc2)n1-c1ccc(Cl)cc1)Nc1ccc(C(=O)O)cc1 | 1.88% (inactive) | -0.961 |
| CCOC(=O)c1c(NC(=O)Cn2nc(C(F)(F)F)cc2C)sc2c1CCC2 | 7.63% (inactive) | 0.444 |
| COc1cccc(C(=O)Nc2ccc(N3CCCC3)cc2)c1 | 41.2% (active) | 21.3 |
| O=C(O)CCn1c(SCc2cc(=O)n3ccccc3n2)nc2ccsc2c1=O | 0.605% (inactive) | 8.22 |
| O=c1c2ccccc2nnn1CSc1nnnn1-c1ccccc1 | 7.02% (inactive) | 5.05 |
| C/C(=N\NC(=O)c1ccc(NS(=O)(=O)c2cccs2)cc1)c1ccc2ccccc2c1 | 20.7% (inactive) | -14.3 |
| CC1c2nc3ccccc3n2C(CC(=O)NCCCN2CCOCC2)C(=O)N1Cc1ccccc1 (stereo unspecified) | 6.3% (inactive) | -3.99 |
| OC(CNCC1CCCO1)Cn1c2ccc(Br)cc2c2cc(Br)ccc21 (stereo unspecified) | 7.36% (active) | 47 |
| CN(C)Cc1ccccc1C1(O)c2ccccc2CSc2ccccc21 (stereo unspecified) | 12% (active) | -6.62 |

| Compound | % cells with GFP-LC3 spots | toxicity [%] |
| --- | --- | --- |
| CC1(C)C2CCC1(C)C(OC(=O)c1ccc(O)cc1)C2 (stereo unspecified) | 19.1% (inactive) | 2.39 |
| CN(c1ccccc1)S(=O)(=O)c1ccc(Cl)c(C(=O)OCC(=O)N2CCOCC2)c1 | 0.158% (inactive) | 2.3 |
| O=C(Cn1cnc2c(nnn2Cc2ccc(F)cc2)c1=O)NCc1ccc2c(c1)OCO2 | 2.36% (inactive) | -2.24 |
| CCCc1[nH]nc2c1C(c1c(C)nn(-c3ccccc3)c1Cl)C(C#N)=C(N)O2 (stereo unspecified) | 16.1% (inactive) | 24.7 |
| COc1ccc(NC(=O)N2CCC(Cc3ccccc3)CC2)cc1 | 5.76% (inactive) | -6.26 |
| Cc1ccc(Nc2nc(CSc3nnnn3-c3ccccc3)cc(=O)[nH]2)cc1 | 3.58% (inactive) | 2.22 |
| CCCN1CC=C2C(C#N)=C(N)C(C#N)(C#N)C(c3cc(OC)ccc3OC)C2C1 (stereo unspecified) | 99.7% (active) | 9.7 |
| Cc1ccc(-c2nnc(-c3ccc(NC(=O)c4cccs4)cc3)o2)cc1 | 9.58% (inactive) | -19.8 |
| CCNC(=O)COc1cc(C)c(Br)c(C)c1 | 22.5% (inactive) | 9.49 |
| COc1ccc(N2CCN(C(c3cc4ccc(C)cc4[nH]c3=O)c3nnnn3C3CCCC3)CC2)cc1 (stereo unspecified) | 5.85% (inactive) | -3.74 |
| Cc1ccc(S(=O)(=O)C(C#N)c2nc3ccccc3nc2N2CCCC2)cc1C (stereo unspecified) | 8.97% (inactive) | -8.37 |
| O=C(CSc1nc(-c2ccco2)cc(C(F)(F)F)n1)N1CCc2ccccc2C1 | 0.274% (inactive) | -3.54 |
| CCOc1cccc(OCCCOc2cccc3cccnc23)c1 | 3.63% (inactive) | -4.48 |
| O=C(CSc1nc2ccccc2c(=O)n1CCCO)N1CCc2ccccc21 | 7.69% (inactive) | -0.286 |
| COc1ccc(Nc2nc(-c3ccccc3)cs2)cc1 | 11.9% (inactive) | -34.3 |
| O=C(O)c1cccc(N=NN2CCCCCC2)c1 | 6.85% (inactive) | -1.54 |
| COc1cccc(OC)c1C(=O)Nc1ccc(N2CCCCC2)cc1 | 4.97% (inactive) | 0.418 |
| CCC1=C(C(=O)OC)C(c2cc(OC)ccc2OC)C(C#N)=C(N)O1 (stereo unspecified) | 2.22% (inactive) | -10.7 |
| COc1ccc(CC(=O)NCc2nnc(SCC(=O)Nc3ncc(C)s3)n2C)cc1 | 3.99% (inactive) | -3.03 |
| O=C(NNC(=O)c1cc2c(s1)CCCC2)c1ccccc1 | 9.94% (inactive) | -13.8 |
| CC(Oc1cccc(NC(=O)c2cccs2)c1)C(=O)c1ccccc1 (stereo unspecified) | 9.23% (inactive) | 21.1 |

| Compound | % cells with GFP-LC3 spots | toxicity [%] |
| --- | --- | --- |
| COc1ccc2c(c1)CCc1c(C(=O)N3CCCC3)noc1-2 | 25.2% (active) | 71.1 |
| Cc1nn(C)c(Oc2ccccc2)c1[N+](=O)[O-] | 2.75% (inactive) | -3.54 |
| OCC1(CCc2ccccc2)CCN(Cc2ccc3nsnc3c2)CC1 | 0.559% (inactive) | 0.377 |
| O=C(CN1C(=O)/C(=C/c2ccccc2F)Sc2ccccc21)NCc1cccnc1 | 0.409% (inactive) | -0.091 |
| CC(NC(=O)Nc1ccccc1)C(c1cccs1)N1CCN(c2ccccc2)CC1 (stereo unspecified) | 10.1% (inactive) | -0.847 |
| CCc1nnc(NC(=O)/C=C/c2ccc(C)o2)s1 | 3.65% (inactive) | 1.45 |
| O=C(Cn1cc2c(n1)CCCCC2)NCCN1CCOCC1 | 5.99% (inactive) | -2.07 |
| COCCCNCCOCCOc1ccc(Cl)cc1Br | 5.65% (inactive) | 4.08 |
| CCCc1[nH]nc2c1C(C1CC=CCC1)C(C#N)=C(N)O2 (stereo unspecified) | 8.01% (inactive) | 13 |
| O=c1c2ccccc2nc(CSc2nnnn2-c2ccccc2)n1-c1ccccc1 | 39.8% (active) | -13.7 |
| CCCCS(=O)c1snnc1C (stereo unspecified) | 3.68% (inactive) | 1.95 |
| O=C1/C(=C\c2cccnc2)CN(Cc2ccccc2)C/C1=C\c1cccnc1 | 52.1% (active) | -17.6 |
| CC1CCc2sc(C(=O)N/N=C/C3CCCCC3)cc2C1 (stereo unspecified) | 20.3% (active) | -2.28 |
| CCOc1ccccc1/C=c1\sc2nc(-c3ccco3)nn2c1=O | 23.9% (active) | -24.1 |
| Cc1cc(C)c2c(n1)nn1c(N3CCOCC3)cc(C)nc21 | 8.07% (inactive) | 5.9 |
| O=C(/C=C/c1cn(-c2ccccc2)nc1-c1ccc2c(c1)OCCO2)NCCCN1CCOCC1 | 1.77% (inactive) | -8.43 |
| Cc1ccc(NC(=O)c2ccccn2)cc1S(=O)(=O)N1CCOCC1 | 7.19% (inactive) | 21.1 |
| COc1ccccc1C(c1nnnn1CC1CCCO1)N1CCN(c2ccccc2)CC1 (stereo unspecified) | 0.609% (inactive) | -7.4 |
| Cc1nc(Nc2ccc3c(c2)OCCO3)c2nnn(Cc3ccccc3Cl)c2n1 | 8.6% (inactive) | 4.03 |
| COc1ccc2c(c1)CCc1c(C(=O)Nc3c(C)n(C)n(-c4ccccc4)c3=O)noc1-2 | 10.1% (inactive) | 17.1 |
| CN(c1ccc2nc3ccccc3c(=O)n2n1)C1CCCCC1 | 14.8% (inactive) | 11.6 |

| Compound | % cells with GFP-LC3 spots | toxicity [%] |
| --- | --- | --- |
| COc1ccc(NC(=O)CN(C)CC(=O)Nc2cccc(C(F)(F)F)c2)cc1 | 2.37% (inactive) | 1.34 |
| O=C(c1cccc([N+](=O)[O-])c1)N1CCN(C(=O)c2ccco2)CC1 | 0.295% (inactive) | 7.8 |
| O=C(c1cccc(C(=O)N2CCN(c3ccc(F)cc3)CC2)c1)N1CCN(c2ccc(F)cc2)CC1 | 13% (inactive) | -26 |
| Cc1ccc(Cl)cc1N1CCN(C(=O)c2cccc3c(=O)c(C)c(-c4ccccc4)oc23)CC1 | 3.68% (inactive) | 9.69 |
| CCCN(CCC)C(=S)Nc1cc(C(=O)OC)ccc1C(=O)OC | 12.3% (inactive) | -2.2 |
| NC(=S)N/N=C/c1ccc([N+](=O)[O-])cc1 | 8.24% (inactive) | 23.5 |
| Cc1ccccc1OCC(=O)Nc1nc(C)c(C(=O)N(C)C)s1 | 28.3% (inactive) | -9.79 |
| Cn1c(C(=O)NCCCN2CCN(c3cccc(Cl)c3)CC2)cc2c(=O)n(C)c3ccccc3c21 | 6.58% (inactive) | 2.89 |
| C=C1c2cc(CC)ccc2NC(=O)N1c1ccc(C)cc1 | 1.08% (inactive) | -2.35 |
| CCc1nnc(NC(=O)CCCSc2nc3ccccc3[nH]2)s1 | 1.66% (inactive) | -3.54 |
| COc1ccc(C)c(Cn2c(-c3nonc3N)nc3ccccc32)c1 | 25% (active) | 49.2 |
| CCC(=O)Nc1cc(C(F)(F)F)ccc1N1CCCC1 | 0.264% (inactive) | -3.5 |
| COc1ccc(CN(C)Cc2nc3cc(OC)c(OC)cc3c(=O)[nH]2)c(OC)c1 | 25% (inactive) | -8.88 |
| Cc1ccc(/C([O-])=C(/C(=S)NCc2ccco2)[n+]2ccccc2)cc1[N+](=O)[O-] | 1.01% (inactive) | 4.63 |
| O=C(CCl)N(Cc1cccc([N+](=O)[O-])c1)c1cccc(Cl)c1 | 60.8% (active) | 58.5 |
| Cc1cc(C)c(S(=O)(=O)NCCCN2CCOCC2)cc1Br | 19.8% (active) | 9.5 |
| CCOC(=O)/C(C#N)=C/c1ccc(N2CCN(Cc3ccccc3)CC2)cc1 | 10.3% (inactive) | 10.6 |
| CC(C)NC(=O)NCCCCCCS(C)=O (stereo unspecified) | 22.5% (inactive) | 23.6 |
| COc1ccc(OC)c(NC(=S)N2CCc3ccccc3C2)c1 | 1.08% (inactive) | -17.2 |
| O=C(CSc1nc(-c2ccco2)cc(C(F)(F)F)n1)NCc1cccs1 | 11.9% (active) | 19.8 |

— PubChem BioAssay AID463193 (University of Pittsburgh Molecular Library Screening Center, 2010)
